Compound activity from PubChem.
Hits are enriched below; roughly 3.3% of the tested compounds scored in any of these assays.
Sm TGR block – inhibitors of Schistosoma mansoni thioredoxin glutathione reductase; Q962Y6; actives 3% (n = 360,000); purified TGR, DTNB reduction, TNB absorbance 405 nm; Potency, µM (highest dose often 114 µM), for the others: top-dose activity change, negative = inhibition, hits mostly inhibitors; AID 485364; note: nearly all actives have a fitted effect of over 60% in size
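Kinetic colorimetric format: TGR-catalysed, NADPH-driven DTNB reduction monitored via TNB absorbance. Enzyme dispensed at 20 nM; compound exposure 15 min at room temperature before reaction start.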
AmpC no deterg – inhibitors of E. coli AmpC beta-lactamase without detergent. AID 485341. actives 0.52% (n = 330,000). Potency, µM (titrated, usually from 57.1 µM), inactives show at the highest dose activity change, negative = inhibition, hits mostly inhibitors. AmpC nitrocefin hydrolysis, absorbance 480 nm, 0.0001% Triton. P00811;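 note: plate controls were no compound for no effect and no enzyme for full effect; nearly all actives have a fitted effect of over 20% in size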
Target sequence (P00811 whole entry, looked up): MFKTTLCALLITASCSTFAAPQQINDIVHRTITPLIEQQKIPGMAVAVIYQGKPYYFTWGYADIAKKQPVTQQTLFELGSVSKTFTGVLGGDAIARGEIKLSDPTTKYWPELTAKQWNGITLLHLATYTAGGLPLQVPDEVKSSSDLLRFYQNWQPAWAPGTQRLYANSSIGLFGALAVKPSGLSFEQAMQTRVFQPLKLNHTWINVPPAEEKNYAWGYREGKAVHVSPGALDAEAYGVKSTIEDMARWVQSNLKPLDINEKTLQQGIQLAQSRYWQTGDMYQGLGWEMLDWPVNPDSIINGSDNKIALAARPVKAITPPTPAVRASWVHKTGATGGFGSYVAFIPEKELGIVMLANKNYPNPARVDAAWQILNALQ
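AmpC (5.3 nM in the dispensed reagent) in 20 mM phosphate pH 7.0 with 0.01% (detergent screen) or 0.0001% Triton X-100 was preincubated with compounds for 15 min at room temperature. Nitrocefin was then added from an 800 uM solution, and hydrolysis was followed at 480 nm.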
AmpC inh detg – AmpC beta-lactamase inhibition with detergent present; AmpC hydrolysis of nitrocefin, absorbance 480 nm, 0.01% Triton; P00811; AID 485294; actives 0.041% (n = 370,000); Potency, µM (series often up to 114 µM), inactives show top-dose activity change, negative = inhibition, usual class: inhibitors;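 note: 0% = no-compound wells and -100% = no-enzyme wells; nearly all actives have a fitted effect of over 25% in size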
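AmpC (5.3 nM in the dispensed reagent) in 20 mM phosphate pH 7.0 with 0.01% (detergent screen) or 0.0001% Triton X-100 was preincubated with compounds for 15 min at room temperature. Nitrocefin was then added from an 800 uM solution, and hydrolysis was followed at 480 nm.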
* hit, by the source's call; ? = inconclusive; nt = no result given; [ ] = remark or other dose. Calls come from the whole dose curve; as a rule, active = well fitted curve in the direction sought with a large enough effect; inconclusive = small, poorly fitted or top-dose-only effect, or another doubt; inactive = no such curve, though single readings can be large; an effect the other way counts as inactive or inconclusive. Unless noted, % is set by controls: 0 for no effect and ±100 for the full control effect; potency is the fitted concentration of half-maximal effect.

SMILES	Sm TGR block	AmpC no deterg	AmpC inh detg
CC(C)C1Oc2ccccc2N(CC(=O)N(Cc2ccccn2)CC2CCCO2)C1=O (configuration not stated)	0.0%	90.7%	?
O=c1c(Br)c(Br)cnn1-c1ccccc1	3.16µM*	-3.7%	-9.4%
C/C(=N\NC(=O)c1ccoc1C)c1cccnc1	-2.8%	-21.9%	-8.5%
COc1cc2cc(NC(C)=O)cc(NCc3ccccc3)c2cc1OC	35.5µM*	-14.5%	-9.3%
Nc1nccc(/C=C/c2c(Cl)cccc2Cl)n1	20.9%	-14.0%	-14.2%
Cc1ccc(OCCSc2nc3ccc(NC(=O)c4ccco4)cc3s2)cc1	-3.0%	nt	22.1%
CCOc1ccccc1NC(=S)Nc1ccc(S(N)(=O)=O)cc1	14.1µM*	-16.8%	0.5%
Cc1ccc(-c2cc(C(=O)Nc3ccccc3C)c3ccccc3n2)o1	10µM*	-34.1%	-9.3%
Cc1ccc(C(=O)Nc2nc(-c3ccco3)c(-c3ccco3)s2)o1	4.47µM*	-59.0%	-9.4%
COc1cc(-c2cc(C(=O)Nc3cccc(S(=O)(=O)N(C)C)c3)c3ccccc3n2)cc(OC)c1OC	2.6%	-13.9%	0.2%
Cc1nn(CC(=O)NC2C(=O)N3C(C(=O)O)=C(CSc4nnnn4C)CSC23)cc1Br (configuration not stated)	20µM*	-10.4%	-1.0%
COC(=O)c1ccccc1NC(=O)Cn1ncc2c(C)n(Cc3ccc(F)cc3)c(C)c2c1=O	10.6%	nt	6.0%
CCOc1ccc(C2C(C(=O)Nc3ccccc3OC)=C(C)Nc3c(C(=O)Nc4cccc(C)c4)cnn32)cc1 (configuration not stated)	11.0%	nt	-7.8%
CCC(C)(C)n1nnnc1C(c1cc2cc(OC)ccc2[nH]c1=O)N1CCc2ccccc21 (configuration not stated)	-16.3%	-33.9%	-10.0%
Cc1ccccc1N1C(=O)c2sc3nc4c(c(=O)n3c2C1=O)CCC4	?	-34.5%	?
O=C(/C=C/c1ccccc1)NCc1ccco1	0.0%	-10.8%	10.5%
O=C(Nc1ccc(F)c(Cl)c1)N1CCN2CCCCC2C1 (configuration not stated)	7.9%	nt	1.4%
O=C(NCCc1ccc(Cl)cc1)C(=O)NCC(c1ccco1)S(=O)(=O)c1ccccc1 (configuration not stated)	?	nt	1.9%
CCCOc1ccc(N2C(=O)CC(NCC#N)C2=O)cc1 (configuration not stated)	1.1%	-4.8%	-13.1%
O=C1NCCN(Cc2ccc(Cl)c(F)c2)C1CC(=O)N1CCCO1 (configuration not stated)	?	-10.0%	2.0%
O=S(=O)(Nc1ccc(F)cc1F)c1ccc(-n2cccn2)cc1	0.2%	nt	-6.7%
Oc1ccc2c3c1O[C@H]1c4[nH]c5ccccc5c4C[C@@]4(O)[C@@H](C2)N(CC2CC2)CC[C@]314	44.7µM*	-15.6%	?
O=C(CCNS(=O)(=O)c1ccc(Cl)cc1)N1CCC2(O)CCCCC2C1 (configuration not stated)	-0.4%	15.2%	39.8µM*
O=c1oc2c(CN3CCOCC3)c(O)ccc2c2c1CCCC2	79.4µM*	-19.6%	-14.3%
COc1ccc(CCNC(=O)/C=C/c2ccco2)cc1OC	11.2µM*	-16.3%	-11.2%
SMILES	Sm TGR block	AmpC no deterg	AmpC inh detg
COc1ccc(N(C(=O)c2ccco2)C(C(=O)NC2CCCCC2)c2cccs2)cc1OC (configuration not stated)	-8.0%	51.6%	?
C[C@H](NC(=O)OC(C)(C)C)c1nnc(SCc2ccc(Cl)cc2Cl)o1	12.4%	nt	-0.8%
COc1ccc(CN(C(=O)c2ccco2)c2ccccc2)cc1	-5.8%	-15.8%	?
O=C(NCCN1CCN(c2cccc(Cl)c2)CC1)C1COc2ccccc2C1 (configuration not stated)	2.6%	nt	-1.9%
CCOC(=O)N1CCN(C(=O)C2COc3ccccc3O2)CC1 (configuration not stated)	4.7%	-1.0%	-11.7%
O=C(c1ccc2c(c1)N(Cc1ccc(Cl)cc1)C(=O)c1ccccc1S2(=O)=O)N1CCCC1	-8.4%	nt	-8.9%
Cc1noc(/C=C/c2ccco2)c1S(=O)(=O)N1CCC(C(=O)Nc2ccc(F)cc2F)CC1	-15.7%	nt	3.3%
CCOCCc1nn2c(=O)cc(COC(=O)c3ccc4c(c3)OCO4)nc2s1	7.2%	nt	-2.1%
CC(C)c1ccc(C2N=C(N)Nc3nc4ccccc4n32)cc1 (configuration not stated)	7.1%	nt	9.9%
COc1ccc2ccccc2c1C1CC(=O)N2CN(C3CCCCC3)CSC2=C1C#N (configuration not stated)	28.2µM*	-42.6%	-7.1%
O=c1c(O)c(-c2ccccc2)oc2cc(O)cc(O)c12	nt	-6.2%	nt
COc1ccc(OC)c(/C=N/NC(=O)CCc2ccc(O)c(O)c2)c1	20µM*	0.8%	2.3%
Cc1ccc(NC(=O)COc2ncnc3c(Cl)cc(Cl)cc23)cc1[N+](=O)[O-]	4.47µM*	-8.6%	-3.5%
Cc1ccc(C)n1-c1ccc(C(=O)NCc2ccncc2)cc1	22.4µM*	10.5%	-10.9%
Cc1ccc(NC(=O)Cn2c(=O)n(CCCCC(=O)NCc3ccccc3Cl)c(=O)c3ccccc32)cc1	7.9%	nt	16.4%
COc1ccc(NC(=O)CSc2nc3c(c(=O)n2-c2ccccc2)SCC3)c(OC)c1	25.1µM*	-8.4%	?
